Test [1] relates to Plasmodium falciparum Sir2 (PF13_0152, Sir2A). Nature of the test: pfSir2 binders on small-molecule microarrays, primary screen, biochemical, small-molecule microarray, 635 nm fluorescence (AID 1098).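 Also: score merges spot fluorescence intensity with its signal-to-noise ratio.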 The conditions noted are these: small-molecule microarray binding, fluorescence 635 nm; higher = more signal.
Test [2] is described as follows: small-molecule microarray binders of probe aDKK1, primary screen, biochemical, biotinylated probe, 635/667 nm fluorescence (AID 1099).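 Also: score merges 667nm spot fluorescence with signal to noise across triplicate slides; reference of the scale not given here.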 To be noted: higher = more signal.
Test [3] is described as follows: small-molecule microarray binders of probe aCHRDL2, primary screen, biochemical, biotinylated probe, 635/667 nm fluorescence (AID 1100). The conditions noted are these: higher = more signal.
Test [4] can be described thus: splicing luciferase reporter signal modulators, primary screen, spliceosome inhibition project, cell-based, HEK293, splice +/- reporter (AID 1101).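 Also: HEK293 cells carrying a splicing-competent luciferase reporter gene; test concentration not given here.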 The conditions noted are these: luminescence, 24 h, higher = more signal, called active from +8 up or from −8 down.
The target of test [5] is Fibroblast growth factor 10 (Homo sapiens) (UniProt O15520). Nature of the test: FGF10 binders on small-molecule microarrays, primary screen, biochemical, small-molecule microarray, 635 nm fluorescence (AID 1102). The conditions noted are these: FGF10 binding, fluorescence 635 nm, higher = more signal.
Fibroblast growth factor 10 (Homo sapiens), sequence (O15520 whole entry, looked up): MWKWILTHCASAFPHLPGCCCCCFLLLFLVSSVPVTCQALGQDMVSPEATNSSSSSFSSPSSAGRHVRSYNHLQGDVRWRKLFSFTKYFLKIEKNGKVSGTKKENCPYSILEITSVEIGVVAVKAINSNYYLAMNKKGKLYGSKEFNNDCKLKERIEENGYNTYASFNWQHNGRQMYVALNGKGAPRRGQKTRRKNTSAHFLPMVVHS
For test [6], the system named is glycogen synthase kinase-3 (GSK3A per assay name; protocol says GSK3B). Nature of the test: GSK3 binders on small-molecule microarrays, primary screen, biochemical, small-molecule microarray, 635 nm fluorescence, GSK3A (AID 1103). Also: the record names both GSK3A and GSK3B. The conditions noted are these: small-molecule microarray binding, fluorescence 635 nm; higher = more signal.
The target in test [7] is Epidermal growth factor receptor (Homo sapiens) (UniProt P00533). Nature of the test: EGFR binders on small-molecule microarrays, primary screen, biochemical, small-molecule microarray, 635 nm fluorescence (AID 1104).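 Also: score merges 667 nm emission intensity with spot signal to noise over triplicate slides.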 The conditions noted are these: EGFR binding, higher = more signal.
Epidermal growth factor receptor (Homo sapiens), sequence (P00533 whole entry, looked up): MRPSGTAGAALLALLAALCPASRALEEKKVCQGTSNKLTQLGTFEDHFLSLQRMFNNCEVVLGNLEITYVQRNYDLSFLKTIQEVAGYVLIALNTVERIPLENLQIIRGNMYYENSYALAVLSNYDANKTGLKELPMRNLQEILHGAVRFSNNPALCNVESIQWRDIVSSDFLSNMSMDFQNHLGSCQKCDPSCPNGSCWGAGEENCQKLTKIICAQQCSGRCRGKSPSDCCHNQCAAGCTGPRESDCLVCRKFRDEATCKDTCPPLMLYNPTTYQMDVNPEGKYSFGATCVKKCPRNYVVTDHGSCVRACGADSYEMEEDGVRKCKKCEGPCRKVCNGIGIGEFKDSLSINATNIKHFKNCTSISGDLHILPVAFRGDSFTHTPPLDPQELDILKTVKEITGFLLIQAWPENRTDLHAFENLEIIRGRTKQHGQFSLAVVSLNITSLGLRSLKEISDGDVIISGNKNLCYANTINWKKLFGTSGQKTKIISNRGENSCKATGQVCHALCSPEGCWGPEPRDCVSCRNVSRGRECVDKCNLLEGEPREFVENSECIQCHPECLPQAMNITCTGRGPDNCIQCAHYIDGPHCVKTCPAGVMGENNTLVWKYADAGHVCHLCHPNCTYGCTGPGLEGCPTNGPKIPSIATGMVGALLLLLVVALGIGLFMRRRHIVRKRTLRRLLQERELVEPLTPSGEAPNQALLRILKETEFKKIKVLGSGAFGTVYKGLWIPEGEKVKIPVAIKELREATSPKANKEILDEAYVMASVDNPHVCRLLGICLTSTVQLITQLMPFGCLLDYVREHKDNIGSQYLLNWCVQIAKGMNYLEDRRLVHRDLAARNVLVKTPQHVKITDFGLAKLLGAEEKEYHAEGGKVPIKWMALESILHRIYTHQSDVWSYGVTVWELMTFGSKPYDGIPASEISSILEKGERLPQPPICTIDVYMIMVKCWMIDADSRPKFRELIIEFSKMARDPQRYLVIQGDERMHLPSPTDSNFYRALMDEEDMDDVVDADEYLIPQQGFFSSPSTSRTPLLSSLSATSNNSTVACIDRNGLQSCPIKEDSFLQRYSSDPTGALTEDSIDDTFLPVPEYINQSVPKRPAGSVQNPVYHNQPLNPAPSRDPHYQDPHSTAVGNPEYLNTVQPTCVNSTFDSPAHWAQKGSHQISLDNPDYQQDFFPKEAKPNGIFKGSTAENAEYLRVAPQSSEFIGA
For test [8], the target named is Follistatin-related protein 3 (Homo sapiens) (UniProt O95633). In words: FSTL3 binders on small-molecule microarrays, primary screen, biochemical, small-molecule microarray, 635 nm fluorescence (AID 1105).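 Also: score merges emission near 667 nm and signal to noise per printed spot across three slides.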 The conditions noted are these: FSTL3 binding, higher = more signal.
Follistatin-related protein 3 (Homo sapiens), sequence (O95633 whole entry, looked up): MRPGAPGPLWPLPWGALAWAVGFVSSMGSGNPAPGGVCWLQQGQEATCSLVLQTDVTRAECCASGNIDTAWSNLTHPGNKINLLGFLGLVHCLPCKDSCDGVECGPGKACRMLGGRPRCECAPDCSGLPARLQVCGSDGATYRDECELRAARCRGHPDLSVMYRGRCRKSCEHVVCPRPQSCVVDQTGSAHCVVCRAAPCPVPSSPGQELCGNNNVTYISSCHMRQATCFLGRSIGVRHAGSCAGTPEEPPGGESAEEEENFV
The target in test [9] is Dickkopf-related protein 1 (Homo sapiens) (UniProt O94907). Nature of the test: DKK1 binders on small-molecule microarrays, primary screen, biochemical, small-molecule microarray, 635 nm fluorescence scan (AID 1106).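 Also: score merges emission near 667 nm with signal to noise over three replicate slides.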 The conditions noted are these: DKK1 binding, higher = more signal.
Dickkopf-related protein 1 (Homo sapiens), sequence (O94907 whole entry, looked up): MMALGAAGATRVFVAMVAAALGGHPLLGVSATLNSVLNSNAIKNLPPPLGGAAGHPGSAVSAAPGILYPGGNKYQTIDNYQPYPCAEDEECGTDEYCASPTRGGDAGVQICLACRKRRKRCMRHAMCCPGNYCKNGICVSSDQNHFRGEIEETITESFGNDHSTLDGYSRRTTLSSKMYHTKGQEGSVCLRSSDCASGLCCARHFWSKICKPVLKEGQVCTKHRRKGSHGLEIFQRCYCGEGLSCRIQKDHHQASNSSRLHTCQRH
The test system of test [10] is Inhibin beta A chain (activin A). Nature of the test: INHBA (activin A) binders on microarrays, primary screen, biochemical, small-molecule microarray, 635 nm fluorescence scan (AID 1107).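 Also: mouse activin A protein probed at 4.33 µg/mL on printed slides; score merges bound-protein fluorescence near 667 nm with spot signal-to-noise.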 To be noted: small-molecule microarray binding, higher = more signal.

Calls of active or inactive are those of the source.

Consider `CN(C)CCCC[C@@H]1NC(=O)[C@@H]2C[C@H](C(=O)NCCCCCCN)[C@H](c3cccc(OCCO)c3)N2C1=O`, for which the composite z-score in [1] came to 0.891; in test [2] it was 0.956; in test [3] it was 0.584; in test [5] it was 0.894; in [6], 1.22; in test [7], 0.0249. The figures for the composite z-score in test [8], in test [9] and in test [10] were 0.0587, 0.603 and 0.6, respectively. Further, the z-score in [4] was -0.502 (inactive).
Turning to `C=CC[C@@]12N=C(c3ccc(OCCCO)cc3)O[C@@H]1c1ccccc1N(C)C2=O`, the composite z-score in [1] came to 1.13; in test [2], 0.178; in test [3], 0.899; in [5] it was 1.38; in test [6], 1.32; in test [7] it was 0.166. In addition, the values for the composite z-score in [8], in test [9] and in [10] were 0.964, 0.498 and 1.1, respectively. The z-score in test [4] is -0.933 (inactive).
As for `COc1ccccc1CN1C(=O)c2ccccc2[C@@H](C(=O)NC2CC2)[C@@H]1c1ccc(CO)cc1`, the composite z-score is 0.743 in test [1]; 0.667 in [2]; 0.556 in test [3]; 1.27 in test [5]; 1.28 in test [6]; 0.521 in [7]. Further, the values for the composite z-score in test [8], in [9] and in test [10] were 1.44, 1.23 and 0.633, respectively. In [4], the z-score was 0.0463 (inactive).
With `CC(C)C(=C=CC[C@H](O)c1ccc(OCCO)cc1)CCO`, the composite z-score was determined as 1.42 in test [1]; 0.0229 in test [2]; 0.0152 in test [3]; 0.835 in test [5]; 0.145 in [6]; 0.0098 in [7]. Also, the composite z-score in [8] stood at 0.842; in [9], 0.296; in test [10], 0.943. For the same molecule, in [4], the z-score is 0.0477 (inactive).
For the molecule `COC(=O)C(CC#Cc1ccc2c(c1)[C@]1(C(=O)N2)[C@H](C(=O)Nc2nc3ccccc3s2)[C@H]2C(=O)O[C@H](c3ccccc3)[C@H](c3ccccc3)N2[C@@H]1c1ccccc1OCCO)C(=O)OC`, the composite z-score in [1] amounted to 1.61; in [2], 0.473; in test [3] it was 0.561; in test [5], 0.904; in test [6] it was 1.24; in test [7] it was 0.282. For the same molecule, the results for the composite z-score in test [8], in test [9] and in test [10] were 0.701, 0.193 and 0.303, respectively. Moreover, the z-score in test [4] was 1.44 (inactive).
As to `C=CCOC(=O)[C@H]1[C@@H]2C(=O)O[C@@H](c3ccccc3)[C@@H](c3ccccc3)N2[C@@H](c2ccc(OCCOC(=O)[C@@H]3C[C@@H]4C(=O)N[C@@H](CC(C)C)C(=O)N4[C@@H]3c3ccc(O)cc3)cc2)[C@]12C(=O)Nc1ccccc12`, the composite z-score was 1.58 in test [1]; 0.105 in [2]; 0.257 in test [3]; 1.26 in test [5]; 1.3 in test [6]; 0.671 in test [7]. In addition, the figures for the composite z-score in test [8], in test [9] and in test [10] were 1.3, 0.675 and -0.233, respectively. In [4], the z-score is 0.426 (inactive).
For the molecule `C=C(C)[C@@H]1CC=C(C(O)C2C=CC3C(=O)N(C)C(=O)C3N2Nc2ccccc2)CC1` (stereo not given in full), the composite z-score was 0.433 in [1]; 0.344 in test [2]; 0.581 in [3]; 1.03 in [5]; 1.03 in test [6]; 0.928 in test [7]. In addition, the composite z-score in test [8] turned out to be 1.42; in test [9], 1.11; in test [10], 1.43. Further, the z-score in [4] was 1.98 (inactive).
`CCCCN1CC=CC23O[C@@H]4C=CCCOC(=O)C4[C@H]2C(=O)N(CCCCCCO)[C@@H]3C1=O` (stereo not given in full): the composite z-score in test [1] is 1.45; in [2], -0.466; in [3] it was -0.112; in [5], -1.22; in [6], -0.163; in test [7], -0.677. Further, the values for the composite z-score in test [8], in test [9] and in [10] were -0.187, -1.21 and -0.39, respectively. For the same molecule, the z-score in test [4] was 0.705 (inactive).
For `CCCCCCc1nc(-c2cc(C)c(OC)c(C)c2)cc2c1[Si](C(C)C)(C(C)C)OC2`, the composite z-score in test [1] is -0.218; in test [2], -0.12; in test [3] it was -0.0937; in [5], -0.0932; in test [6], 0.194; in test [7] it was -0.314. The composite z-score is -0.105 in test [8], -0.0304 in test [9] and 0.641 in [10]. Further, in test [4], the z-score was -2.3 (inactive).
In the case of `C=C(COC)/C(=C/C[C@@H](OC(C)=O)c1ccc(OCCO)cc1)c1cnc2ccccc2c1`, the composite z-score is 1.14 in test [1]; -0.151 in test [2]; 0.352 in test [3]; 1.57 in test [5]; 0.369 in [6]; 0.824 in test [7]. Besides, the composite z-score in test [8] is 1.49; in [9] it was 1.25; in [10], 1.7. In addition, the z-score in [4] is -0.949 (inactive).

(Values after PubChem BioAssay.)
